Measured values: ChEMBL document CHEMBL4513216, “Probing the Open Global Health Chemical Diversity Library for Multistage-Active Starting Points for Next-Generation Antimalarials” (ACS Infect Dis, 2020)
About 2,700 (4%) of roughly 68,000 compounds showed an effect of 50% or more. This excerpt belongs to a sample that is enriched for strong results.

These compounds were tested on Plasmodium berghei (assay: Screen against P. berghei liver stage (PbLuc), transformed with Luciferase, at 2uM). Details: tested at 2 uM.
Format: functional, HepG2

SMILES | INHIBITION [%]
Nc1ncc(CN2C[C@H](C3CC3)[C@@H](N)C2)cn1 | 64.38
O[C@@H]1CC(CNCC2CC2)(COc2cccnc2)C[C@@H]1O (stereo partly drawn) | 39.62
Cn1cnnc1S(=O)(=O)C1CCN(S(=O)(=O)c2ccccc2F)CC1 | -8.91
CN(Cc1noc(C2CC2)n1)C1CCN(CCS(C)(=O)=O)C1 (stereo not drawn) | -6.15
Clc1cnccc1NCc1cccc(COC2CCOCC2)c1 | 68.73
CNC(=O)c1ccc(OC)c(NCc2ncc(-c3cccs3)o2)c1 | 2.67
Cc1ccccc1CSCCn1nc2ccccn2c1=O | 6.3
COc1ccccc1N1CCN(Cc2nc(C)c(C)o2)CC1 | -63.57
CC(=O)Nc1ccc(CN2CCOC2=O)cc1 | 55.66
CN1CCC(N(C)c2ccccc2CNCc2ccco2)CC1 | 24.6
CCN(C(C)=O)c1nc(CN2CCN(c3nccs3)CC2)cs1 | 55.36
CCCc1nc(C)cc(N2CCC3(CCC(=O)N(CCCO)C3)CC2)n1 | -25.22
Cc1cc(C(=O)NCC2COCc3c(C)nnn3C2)no1 (stereo not drawn) | 14.39
O=C(C1CCC1)N1C[C@@H]2CN(c3ccccc3)C(=O)[C@@H]2C1 | 49.07
NC(=O)c1ccc(CNC(=O)Nc2cn[nH]c2)cc1 | 26.06
Cc1cnn(CC2CCCCN2CCS(C)(=O)=O)c1 (stereo not drawn) | 44.41
N#Cc1c(Cl)nsc1NCc1cccnc1OC1CCCC1 | -59.9
Cc1ncoc1C(=O)N1CCOC(CC2CCCCC2)C1 (stereo not drawn) | -78.64
OC1(Cn2ccc3ncccc32)CCN(Cc2cccnc2)CC1 | 53.24
N#Cc1ccc(CN2CCN(Cc3ccncc3Cl)CC2=O)cc1 | 26.27
Clc1cccc(N[C@H]2CCCN[C@H]2Cc2ccccc2)c1 | -34.37
COc1cc2c(cc1CN1CCn3c(CO)nnc3C1)CCC2 | 16.14
Cc1cc(C(=O)NCc2c(C)nn(C)c2C)nc(N2CCOCC2)n1 | -68.8

SMILES | INHIBITION [%]
Cc1noc(C)c1-c1cncc(C2CCCN2Cc2ccncc2)n1 (stereo not drawn) | 27.8
c1cnc(N2CCC(C3CCN(CCCn4cccn4)C3)CC2)nc1 (stereo not drawn) | 19.04
O=C(O)C(c1ccc2c(c1)OCCO2)N1CCCCCC1 (stereo not drawn) | 19.56
COc1cccc(-n2nnc(C(=O)N3CCN(C)CC3C)c2C)c1 (stereo not drawn) | 89.42
CC(=O)Nc1nc(C(=O)N2CCCC(n3nc(C)cc3C)C2)cs1 (stereo not drawn) | -45.23
Cc1n[nH]c(=O)c2c(NC(=O)CN3CCC(C)CC3)oc(C)c12 | 26.2
c1cnnc(N[C@@H]2CC[C@@H]3CN(Cc4c[nH]c5ccccc45)C[C@@H]32)c1 | -2.96
COCC(=O)N1CCC2(CCN(Cc3cccnc3)C2)CC1 | 51.81
CCOc1ccccc1C(=O)N(C)C(C)c1ccc(S(C)(=O)=O)cc1 (stereo not drawn) | 91.01
CNC(=O)C1CCN(c2ncnc3c2CCN(C(=O)C2CC2)C3)C1 (stereo not drawn) | 16.53
CC(C)(C)NC(=O)NC(=O)CN1C=Nc2ccccc2S1(=O)=O | 13.24
COCCCNS(=O)(=O)c1cc(C)sc1C | -11.76
CN(Cc1cncnc1)[C@@H]1CN(C(=O)c2ccco2)[C@@H]2CCCO[C@H]12 | 8.17
Cc1ccccc1[C@@H]1CN(Cc2nc3ncccn3n2)C[C@H]1C(=O)O | -18.59
OCCOCc1n[nH]c2c1CN(Cc1cccs1)C2 | 52.74
Cc1ccc(C(C)NC(=O)Nc2ccccc2CN2CCOCC2)o1 (stereo not drawn) | -10.54
O=C(NCc1ccc(Cl)s1)NCc1nnc2n1CCCCC2 | 15.28
Cc1nc(N2CCN(C(=O)C3CC3)CC2)c2c(n1)c(C)nn2C | 51.57
CCOc1cc(C)nc(N2CCN(C(=O)c3cn[nH]c3CC)CC2)n1 | 38.76
COCC(=O)N1CC[C@H]2C[C@H](c3nc(C)no3)O[C@@H]2C1 | -1.81
Cc1ccc2nc(CN3CCN(C4CCCCC4)C(=O)C3)cc(O)c2c1 | -17.17
c1sc(C2CCCCC2)nc1CN1CCn2c(nnc2C2CC2)C1 | 28.65
CC(C)CN1CCOC[C@H](Oc2ccc(S(C)(=O)=O)cc2)C1 | -36.65

SMILES | INHIBITION [%]
CN(Cc1ccco1)C[C@@H]1OC[C@H]2CN(Cc3nccs3)CC[C@H]21 | 59.03
CCS(=O)(=O)c1ccccc1N1CCC(NC2CCCC2)CC1 | 27.47
O=C(NCc1ccccn1)[C@]12COC[C@H]1CN(Cc1ccsc1)C2 | 42.62
COc1ccc(OCCN2CCC(N3CCNC3=O)CC2)cc1 | 81.79
CCCC1(CO)CCCN(C(=O)CNC(C)=O)C1 (stereo not drawn) | 15.27
Cn1nccc1C(=O)Nc1cc(C(F)(F)F)c[nH]c1=O | -27.71
NC(=O)c1cc(C2CCCN(CCc3ccccn3)C2)n[nH]1 (stereo not drawn) | 58.53
Cc1noc(-c2ccc(N3CCCC(C(=O)N4CCSCC4)C3)nc2)n1 (stereo not drawn) | -13.24
NC(=O)CN1CCCC(CCCc2ccccn2)(C(N)=O)C1 (stereo not drawn) | 12.8
CN(Cc1nc(-c2ccco2)no1)C1CCCN(c2cccnn2)C1 (stereo not drawn) | 22.1
Cc1cc(NCCS(C)(=O)=O)nc2ccccc12 | -0.6
O=C(COCc1ccccc1)N1CCCC(n2cncn2)C1 (stereo not drawn) | 24.15
O=C(c1cncc(NCC2COc3ccccc3C2)n1)N1CCCCC1 (stereo not drawn) | 31.05
COCCOCCC(=O)Nc1c(-c2ccc(F)cc2)ncn1C | 35.68
CS(=O)(=O)Cc1ccc(Cl)c(NCc2noc(C3CC3)n2)c1 | -22.2
COCC(NC(=O)c1cnn(C)c1)c1cccc(C(F)(F)F)c1 (stereo not drawn) | 31.38
CCOc1cccc(NC(=O)Cc2cccc(O)c2)n1 | 0.51
CC(=O)N1CCN(C(=O)Nc2ccccc2)CC2(CC(=O)N(C)C2)C1 (stereo not drawn) | 7.88
O=C(NCC(F)(F)F)c1ccncc1 | 8.22
O=C(NCC(O)c1ccc(F)c(F)c1)c1cccnc1O (stereo not drawn) | -38.85
Cn1cc(CNc2ccc(F)c(N3CCCS3(=O)=O)c2)cn1 | 30.06
CC(C)(O)CN1CCN(C(=O)c2cccn2Cc2cccnc2)CC1 | 54.5
